Legend:
Test in all cases: PBM binding z-score (relative to random genomic background probes); higher = stronger binding; sequences stand for … in GC…GCGATTGACAGCGTAGAATGAAGG
[1] = test system: RARb homodimer (NR concentration 270 nM)
Procedure, shortened: (§1)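 Ligand-free nuclear receptor dimers were bound for 1 h to custom Agilent 4×180K protein-binding microarrays. Detection used antibodies against each partner (one per run). Binding z-scores rest on regression-normalized fluorescence, with random background probes as the reference.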

[2] = test system: RARg:RXRa (NR concentration 270 nM, RXRa partner concentration 90 nM)
Procedure, shortened: as §1

[3] = test system: RARg homodimer (NR concentration 270 nM)
Procedure, shortened: as §1

[4] = test system: RXRa DBDmut IVT, anti-RXR (DBD mutation: RXRa K156A/R161A, NR concentration 90 nM)
Procedure, shortened: as §1

[5] = test system: RXRa homodimer (NR concentration 180 nM)
Procedure, shortened: as §1

[6] = test system: THRa:RXRa (NR concentration 90 nM, RXRa partner concentration 90 nM)
Procedure, shortened: as §1

[7] = test system: THRa homodimer (NR concentration 90 nM)
Procedure, shortened: as §1

[8] = test system: VDR homodimer (NR concentration 270 nM)
Procedure, shortened: as §1

Sequence	PBM binding z-score [1]	PBM binding z-score [2]	PBM binding z-score [3]	PBM binding z-score [4]	PBM binding z-score [5]	PBM binding z-score [6]	PBM binding z-score [7]	PBM binding z-score [8]
TCTATTAGTTGATTAGTGCAACCGAAACAGCGGA	0.0135	0.467	0.362	0.964	0.333	0.158	0.00829	0.654
CCAGACAGGTTAGAAGGTAACTCAGCCTCGATTA	0.786	0.637	0.641	0.0628	0.699	0.493	0.212	0.658
CAAACTAGGTCTAGAGGTCAAAGTCCGCTTCCCG	4.55	5.26	4.46	1.89	5.98	3.8	1.56	4.46
TCATAAAGGTAAAAGGTGAAAGTCGGTGTGGTAA	2.25	2.87	1.28	1.94	4.16	2.34	0.408	0.435
TCTCGGAGGACACGAAGGGTCAGAGCTCGACATC	3.84	3.26	3.44	0.595	2.4	2.92	0.541	0.624
GGAACGAGGGCAAGTTGACAGCAGAGTTTGATGG	1.76	1.71	2.41	2.46	1.16	1.17	-0.0541	1.42
TGAAGGAGGTTAAAGATCAGGGAACGTGGCGTCG	1.01	1.89	0.932	-0.223	3.25	1.26	0.214	0.438

Source: the supplement of paper PMC6555819
